# High-throughput results as filed in PubChem BioAssay.
# aDG glyco up – increases alpha dystroglycan glycosylation; actives 0.22% (n = 360,000); AID 624168; Pro5-aDG cells, alpha-DG glycosylation AlphaScreen (IIH6); 0% Pro5, 100% B10-LARGE cell signal; activation, % at 10 µM;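 active = activation of at least 8% versus controls, or a plate z-score of at least 8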;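 note: Pro5 are CHO cells carrying HIG-tagged alpha-DG that lacks glycosylation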
# Vif imaging – inhibitors of HIV Vif; inhibition, % at 7.49 µM; HEK293T cells, Vif self-association by quenched fluorescence, imaging, 24 h; actives 0.35% (n = 340,000); in the data active = inhibition above about 50%, passing the limit was not always enough
# H9c2 protect – myocardial damage modulation in H9c2 cells; H9c2 cardiomyocytes, H2O2 injury protection, ATPLite, 2 h; protection from H2O2 cell death, % at 20 µM; actives 0.63% (n = 360,000); AID 588492;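 active = compounds giving at least 50% protection of heart cells from peroxide-induced death in the single-dose screen, raw or plate-pattern-corrected value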
# Glyco luc inh – blocks N-linked glycosylation in D54 reporter cells | D54 ERlucT glycosylation luciferase reporter, 24 h; percent of 100 nM tunicamycin response | reporter increase, % at 12.5 µM | actives 0.23% (n = 360,000) | AID 588692;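 active = mean luciferase reporter signal, scaled so untreated is 0 and the glycosylation-blocking control 100, at or above a set limit in every replicate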;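 note: luciferase carries N-glycosylation sites so blocking glycosylation raises the light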
# ARNT TACC3 PPI – disrupts binding between human ARNT and TACC3 | Q9Y6A5 | AlphaScreen His-ARNT PAS-B/GST-TACC3 binding, luminescence; TACC3 fragment carries E629A point mutation | inhibition, % at 9.99 µM | actives 0.66% (n = 390,000) | AID 623870;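 active = mean inhibition of replicates at least 50% and at least half of replicates each reaching 50%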
# A number is an active result; - = inactive; . = no result given; ! = not confirmed by another sample. Sampled rows, rich in hits. Any-hit rate of the full collection: about 1.7%.
SMILES,aDG glyco up,Vif imaging,H9c2 protect,Glyco luc inh,ARNT TACC3 PPI
CC/C(=N/Nc1ccc(Cl)cc1)c1cnnc(SC)n1,-,-,-,-,-
C[C@@H](NC(=O)[C@H]1[C@H](CO)[C@H]2Cn3c(cccc3=O)[C@@H]1N2C(=O)C1CCCC1)c1ccccc1,.,.,.,.,-
COc1cc(OC)cc(C(=O)Nc2ccc(C(=O)Nc3ccccc3OC)cc2)c1,-,-,51,-,-
CC(N=Cc1cccc(O)c1O)c1ccccc1 (configuration not stated),-,-,59,-,-
CC[C@H](C)C(=O)O[C@H]1C[C@@H](C)C=C2C=C[C@H](C)[C@H](CC[C@@H]3C[C@@H](O)CC(=O)O3)[C@H]21,-,-,-,69.2!,-
CCOc1ccc(-n2c(O)c(/C=N/NC(=O)C3COc4ccccc4O3)c3ccccc3c2=O)cc1 (configuration not stated),-,-,55.7,-,.
COc1ccc(S(=O)(=O)N2CC(O)CC2C(=O)OCc2nc3sc(C)c(C)c3c(=O)[nH]2)cc1 (configuration not stated),-,-,79,-,-
COc1ccc(OCc2cnc(Cl)s2)cc1,-,55,-,-,-
c1ccc(Nc2nc3ccccc3n3nnnc23)cc1,-,-,-,-,-
COc1ccc(-c2cc(=O)oc3c(O)c(O)ccc23)cc1,-,-,63,-,-
CC(=O)Nc1cccc(-c2ccnc3c2CC(C)(C(=O)NCCC(F)(F)F)O3)c1 (configuration not stated),-,-,-,25,.
COc1ccc(NC(=S)NNC(=O)c2nnn(-c3ccccc3)c2C)cc1,-,-,-,-,62
O=S(=O)(CS(=O)(=O)c1ccccc1)c1ccccc1,-,-,-,-,-
CN1C[C@@H]2[C@H](c3ccccc31)[C@@H](CO)N2S(=O)(=O)c1ccccc1,.,.,.,.,-
CCN(CC)S(=O)(=O)c1ccc(Nc2nc3ccccc3n3nnnc23)cc1,-,.,82.6,-,-
CCCc1nnc(NC(=O)CS(=O)(=O)c2ccc(C)cc2)s1,-,-,-,-,-
Oc1c(CN2CCCCC2)cc(COCc2ccccc2)c2cccnc12,-,.,-,-,62
CCOC(=O)CNC(=O)CSc1nc2nc(C)c(Br)cc2[nH]1,-,.,50,-,-
CCCNC(=O)[C@H]1[C@H](CO)[C@H]2Cn3c(ccc(-c4ccccc4)c3=O)[C@@H]1N2C(=O)CC1CC1,.,.,.,.,-
O=C1c2ccccc2C(Nc2ccc(S(=O)(=O)N3CCOCC3)cc2)N1c1ccccn1 (configuration not stated),-,52,-,-,-
O=C(O)c1cccnc1C(=O)O,-,-,-,-,50
NNC(=O)c1cc2ccccc2cc1O,-,-,64.8,-,-
CC1Nc2ncnc(N3CCN(c4ccccc4)CC3)c2N(Cc2ccccc2)C1=O (configuration not stated),-,-,-,-,-
CO[C@H]1CN(C)C(=O)c2ccc(NC(=O)C3CCC3)cc2OC[C@@H](C)N(C(=O)CN(C)C)C[C@@H]1C,.,.,.,.,-
O=C(Nc1ccc(S(=O)(=O)Nc2nccs2)cc1)c1cccc(N2C(=O)c3ccccc3C2=O)c1,-,-,-,-,-
SMILES,aDG glyco up,Vif imaging,H9c2 protect,Glyco luc inh,ARNT TACC3 PPI
Nc1ccc(S(=O)(=O)NNC(=O)C(=O)NNc2ccccn2)cc1,-,-,-,-,74
CCOC1=C2[C@H](c3ccc(CC)cc3)N(S(=O)(=O)c3ccc(C)cc3)C[C@H]2C(C#N)(C#N)C(C#N)(C#N)C1,-,.,-,33,.
CCn1c(CC(=O)Nc2ccccc2F)nnc1SCC(=O)Nc1nnc(C)s1,-,-,-,-,-
CCOc1cc(-c2cc(-c3ccccc3)nc(N)c2C#N)ccc1O,-,-,-,36.6,-
COc1cccc(-c2cc(C(F)(F)F)nc(-n3cc(C)cn3)n2)c1,-,88.8,-,-,-
C[C@H]1CN([C@@H](C)CO)C(=O)c2cc(NC(=O)C3CCCCC3)ccc2O[C@@H]1CN(C)S(=O)(=O)c1ccc(Cl)cc1,.,.,.,.,-
Cc1ccc(C(=O)OCn2ncc(Cl)c(Cl)c2=O)cc1,-,50,-,-,-
C/C=C/c1ccc2c(c1)O[C@H](CN(C)C(=O)Cc1ccccc1)[C@@H](C)CN([C@H](C)CO)S2(=O)=O,.,.,.,.,-
O=C1Nc2ccccc2SC1=Cc1ccccc1,-,-,-,-,.
CN(C)CCCNc1ccc(-c2n[nH]c(=O)c3ccccc23)cc1[N+](=O)[O-],-,-,55,-,-
C[C@H]1CN([C@@H](C)CO)C(=O)Cc2cc(NC(=O)Nc3ccc(C(F)(F)F)cc3)ccc2O[C@@H]1CN(C)S(C)(=O)=O,.,.,.,.,-
COc1cc(OC)cc(C(=O)N[C@H](C(=O)Nc2ccc3c(c2)OCO3)C(C)C)c1,-,91,-,-,-
COc1ccc([N+](=O)[O-])cc1N1C(=O)c2cccnc2C1=O,-,-,-,-,49.7
Cc1noc(C)c1NC(=O)N(C)C[C@@H]1Oc2c(NS(=O)(=O)c3cccs3)cccc2C(=O)N([C@H](C)CO)C[C@H]1C,.,.,.,.,-
COc1ccc(N2CCc3c(C)nc4c(OC)cccc4c32)cc1,-,-,-,35,-
CC(=O)Nc1ccc(-c2ccnc3c2CC(C)(C(=O)NCCC(F)(F)F)O3)cc1 (configuration not stated),-,-,-,-,.
Cc1cnc(C(=O)Nc2nnc(SCc3c(Cl)cccc3Cl)s2)cn1,-,-,54,-,-
CCN(C[C@H]1N[C@@](Cc2ccccc2)(C(=O)OC)[C@H]2C(=O)N(C)C(=O)[C@@H]12)S(=O)(=O)c1ccc(OC)cc1,-,.,60.0,-,-
COCCn1cnc2c(c1=O)c1nc3ccccc3nc1n2/N=C/c1ccc(OC)c(OC)c1,-,-,51,-,-
Cc1cc(=O)oc2cc(OCC(=O)N3CCN(C(=O)C4COc5ccccc5O4)CC3)c(Cl)cc12 (configuration not stated),-,-,58,-,-
COc1ccc(C(=O)N/N=C/c2cccc3cccnc23)cc1,-,-,-,-,88
COCC#Cc1cnc2c(c1)C(=O)N([C@H](C)CO)C[C@@H](C)[C@H](CN(C)C(=O)Nc1ccccc1F)O2,.,.,.,.,-
CN(C)CCCNc1c2c(nc3ccccc13)CCC2,-,-,-,30,-
Cc1nn(C)c(C)c1CN(C)S(=O)(=O)c1ccc(F)cc1,-,.,-,-,-
O=C(C[C@H]1CC[C@@H](NC(=O)Nc2ccccc2)[C@H](CO)O1)NCc1ccccn1,.,.,.,.,-
SMILES,aDG glyco up,Vif imaging,H9c2 protect,Glyco luc inh,ARNT TACC3 PPI
CCCNC(=O)N1[C@H](CO)[C@H](c2ccc(C3=CCCC3)cc2)[C@@H]1CNC(C)=O,.,.,.,.,-
CCCCn1c(SCC(=O)Nc2ccc3c(c2)OCCO3)nnc1C(CC)N(C)C (configuration not stated),-,-,-,-,-
COc1cc(/C=N\NC(=O)CNC(=O)C2COc3ccccc3O2)ccc1O (configuration not stated),-,-,-,-,-
COC(=O)C[C@H]1CC[C@H]2[C@@H](COC[C@@H](O)CN2C(=O)Nc2ccccc2OC)O1,.,.,.,.,-
O=C(CSCc1ccc(Br)cc1)NC1CC1,-,-,-,-,-
O=C(NC1CCCCC1)c1cccc2c1C(=O)c1ccc(N3CCCC3)cc1S2(=O)=O,-,-,-,-,-
COc1ccccc1C=NN1C(=O)CSC1=S,-,-,-,-,-
